The values that follow come from PubChem BioAssay AID540276 (National Center for Advancing Translational Sciences (NCATS), 2011).

Each structure is given as a SMILES string. “And” between values parts separate entries of the source, which are not always exact repeats. Equal entries are not always repeated. The whole screen tested about 300,000 compounds, of which about 5,400 (1.8%) were called active. Another 28% or so got no clear call; they are omitted. This is one part of a sample in which actives are shown more often than they occur. Calls follow the shape of the full dose curve; tested in HEK293 cells. Some structures have more than one record in an assay (separate samples or runs), and their calls can disagree.
% is scaled to controls: 0 for no effect and ±100 for the full control effect; potency is read from the fitted curve at half-maximal effect.

The nature of the assay: qHTS for inhibitors of binding or entry into cells for Marburg Virus. The settings on record: Marburg virus pseudotyped entry inhibition, cell reporter; series mostly up to 37.8 µM; activity change, negative = inhibition: at the top concentration. In general terms: In qHTS, concentration-response curves come from the screen itself.
As for `COc1cccc(/C=N/Nc2ccc(S(=O)(=O)Nc3ccccc3C(=O)O)cc2[N+](=O)[O-])c1O`, the “activity change, negative = inhibition” value is 28.6% (inactive).

Take `COc1cc(/C=C2/C(=O)NN(c3ccc(F)cc3)C2=O)cc([N+](=O)[O-])c1O`: the Potency is 3.55 µM (active).

Consider `O=C(Nc1nc(-c2ccc3c(c2)OCO3)cs1)c1ccncc1`, for which the Potency was 7.94 µM (active).

As for `O=C(C1CC(=O)N(c2ccc(Br)cc2)C1)N1CCCC1` (configuration not stated), the “activity change, negative = inhibition” value was 1.98% (inactive).

Regarding `COc1ccc(NC(=O)NC(C)c2c(-n3cccc3)sc(C)c2C)cc1OC` (configuration not stated), the “activity change, negative = inhibition” value is -7.63% [at 46.1 µM] (inactive).

Turning to `C=C(C)C(=O)Nc1cccc(C(C)=O)c1`, the “activity change, negative = inhibition” value is -7.5% (inactive).

Take `O=C(CN1CCN(c2ccccn2)CC1)Nc1ccc(Br)cc1`: the “activity change, negative = inhibition” value was -17.9% [at 46.1 µM] (inactive).

For the molecule `Cc1nnc(NC(=O)C(c2ccccc2)c2ccccc2)s1`, the “activity change, negative = inhibition” value is 0.601% [at 46.1 µM] (inactive).

Regarding `COc1ccccc1NC(=O)COC(=O)CNC(=O)C1CCCCC1`, the “activity change, negative = inhibition” value is -18.1% [at 46.1 µM] (inactive).

Turning to `CC(C)CCNc1nc(N2CCCC2)c2c(c1C#N)CCN(C)C2`, the Potency is 7.3 µM (active).

As to `O=C1C=C(NS(=O)(=O)c2ccccc2)C(=O)c2ccccc21`, the “activity change, negative = inhibition” value is -2.09% [at 46.1 µM] (inactive).

For `OCC1(CCc2ccccc2)CCN(Cc2ccc3nsnc3c2)CC1`, the “activity change, negative = inhibition” value is 32.1% [at 46.1 µM] (inactive).

As for `O=C(CC1SC(N2CCCC2)=NC1=O)Nc1ccc(C(=O)NCCc2ccc(F)cc2)cc1` (configuration not stated), the “activity change, negative = inhibition” value is 16.2% (inactive).

As for `CC(C)c1nc(NC[C@H]2CCCO2)c(C#N)c2c1COC(C)(C)C2`, the “activity change, negative = inhibition” value was -28.1% (inactive).

`COc1cccc(NC(=O)CCc2nnc3ccc(N4CCC(C)CC4)nn23)c1`: the “activity change, negative = inhibition” value is -5.71% [at 46.1 µM] (inactive).

For the molecule `CCOc1ccccc1Nc1nnc(SCC(=O)NCC2CCCO2)s1` (configuration not stated), the “activity change, negative = inhibition” value was -0.761% (inactive).

`Fc1ccc(N2CCN(Cc3ccc4c(c3)OCO4)CC2)cc1`: the “activity change, negative = inhibition” value is 22.5% (inactive).

As for `Cc1cc(Cl)ccc1OCC(=O)N(Cc1ccc(N(C)C)cc1)C1CCS(=O)(=O)C1` (configuration not stated), the “activity change, negative = inhibition” value was -10% [at 46.1 µM] (inactive).

For the molecule `COc1ccc(/C=C/C(=O)OCC(=O)NC2CCCCCC2)cc1OC`, the “activity change, negative = inhibition” value was 9.04% (inactive).

`Oc1cc2c(cc1O)CN(C(=S)NCCc1ccc(Cl)cc1)CCC2`: the Potency entry was “inactive and 355 nM (active)”.

Consider `CCN(CC)S(=O)(=O)c1cc(C(=O)Nc2cc(S(=O)(=O)N3CCOCC3)ccc2N2CCCC2)ccc1F`, for which the “activity change, negative = inhibition” value was -14.7% (inactive).

With `O=C1NCC(Nc2ccccc2)C(=O)N1` (configuration not stated), the “activity change, negative = inhibition” value was -1.5% (inactive).

In the case of `CC(NC(=O)COC(=O)c1ccc2ccccc2n1)c1ccccc1` (configuration not stated), the “activity change, negative = inhibition” value was -0.241% (inactive).

With `O=C(OCC(=O)N1CCN(C(=O)c2ccco2)CC1)c1ccc(Cl)c(Cl)c1`, the “activity change, negative = inhibition” value was 26.2% (inactive).

Consider `CC(=O)Nc1ccc(C(=O)/C=C/c2ccc[nH]2)cc1`, for which the Potency entry was “inactive”.

With `Cc1noc(C)c1COC(=O)c1cc2ccccc2cc1O`, the “activity change, negative = inhibition” value is 4.37% (inactive).

For `CC/C(=C\c1ccc(Cl)cc1)c1ccncc1`, the “activity change, negative = inhibition” value is -7.96% (inactive).
